Reference: PubChem BioAssay (NCATS)
Records with an inconclusive call do not appear. The source made the active and inactive calls. Unless noted, the call rests on the fitted dose curve; in most records, active means well fitted curve in the direction sought with a large enough effect; inconclusive means small, poorly fitted or top-dose-only effect, or another doubt; inactive means no such curve, though single readings can be large; an effect the other way counts as inactive or inconclusive.

Columns and labels:
[1] = molecular target: Estrogen receptor (Homo sapiens) (UniProt P03372); test: qHTS assay for small molecule antagonists of estrogen receptor alpha signaling (AID 588513; active means well fitted curve in the direction sought with a large enough effect in the signal ratio, with a control signal flat, not every such curve was filed as active; the % refers to the signal ratio; further: on the % scale 0 is the no-effect control and ±100 the full control effect)
Estrogen receptor (Homo sapiens), sequence (P03372 whole entry, looked up): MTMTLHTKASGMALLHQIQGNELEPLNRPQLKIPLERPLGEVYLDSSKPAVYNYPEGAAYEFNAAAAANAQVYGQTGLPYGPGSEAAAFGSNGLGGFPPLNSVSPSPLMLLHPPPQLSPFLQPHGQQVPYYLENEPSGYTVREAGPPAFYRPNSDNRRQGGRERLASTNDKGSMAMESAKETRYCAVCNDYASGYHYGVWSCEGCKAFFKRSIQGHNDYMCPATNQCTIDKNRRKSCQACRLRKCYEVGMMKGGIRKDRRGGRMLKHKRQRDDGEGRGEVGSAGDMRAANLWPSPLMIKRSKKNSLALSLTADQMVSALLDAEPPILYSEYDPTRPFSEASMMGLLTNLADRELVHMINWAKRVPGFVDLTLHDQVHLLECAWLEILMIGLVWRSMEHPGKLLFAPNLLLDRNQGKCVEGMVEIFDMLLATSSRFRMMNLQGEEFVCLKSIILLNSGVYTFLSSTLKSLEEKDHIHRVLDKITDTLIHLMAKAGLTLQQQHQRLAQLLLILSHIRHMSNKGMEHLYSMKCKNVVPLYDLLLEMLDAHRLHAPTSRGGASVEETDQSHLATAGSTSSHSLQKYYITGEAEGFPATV
Summary of the method: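 Cells were plated at 5000/well and incubated 4 h at 37 C. Compounds were added as 1:2 dilution series, duplicates. 17-beta-estradiol (0.5nM final) was added for 18 h before CCF4 detection.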

[2] = molecular target: Estrogen receptor (Homo sapiens) (UniProt P03372); test: qHTS assay for small molecule agonists of estrogen receptor alpha signaling (AID 588514; calls by dose curve;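 further: 0% = vehicle only and 100% = reference agonist; nearly all actives have a fitted effect of over 70% in size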)
Summary of the method: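 ER-alpha-UAS-bla GripTite HEK293 cells, 5000/well in 2% charcoal/dextran-stripped FBS medium, treated with compound titrations 18 h at 37 C. CCF4 beta-lactamase read by fluorescence after 2 h RT; normalised to 20 nM 17-beta-estradiol (100%) and DMSO (0%), Hill fit for EC50 and efficacy.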

[3] = molecular target: Glucocorticoid receptor (Homo sapiens) (UniProt P04150); test: qHTS assay for small molecule agonists of glucocorticoid receptor signaling (AID 588532; active means well fitted curve in the direction sought with a large enough effect in the signal ratio, with a control signal flat; the % refers to the signal ratio;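 further: 100% = dexamethasone at 0.1 µM and 0% = DMSO only wells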); details: HeLa MMTV-bla, beta-lactamase ratio, agonist, 18 h; stronger effect = higher value; percent of dexamethasone control, DMSO zero
Glucocorticoid receptor (Homo sapiens), sequence (P04150 whole entry, looked up): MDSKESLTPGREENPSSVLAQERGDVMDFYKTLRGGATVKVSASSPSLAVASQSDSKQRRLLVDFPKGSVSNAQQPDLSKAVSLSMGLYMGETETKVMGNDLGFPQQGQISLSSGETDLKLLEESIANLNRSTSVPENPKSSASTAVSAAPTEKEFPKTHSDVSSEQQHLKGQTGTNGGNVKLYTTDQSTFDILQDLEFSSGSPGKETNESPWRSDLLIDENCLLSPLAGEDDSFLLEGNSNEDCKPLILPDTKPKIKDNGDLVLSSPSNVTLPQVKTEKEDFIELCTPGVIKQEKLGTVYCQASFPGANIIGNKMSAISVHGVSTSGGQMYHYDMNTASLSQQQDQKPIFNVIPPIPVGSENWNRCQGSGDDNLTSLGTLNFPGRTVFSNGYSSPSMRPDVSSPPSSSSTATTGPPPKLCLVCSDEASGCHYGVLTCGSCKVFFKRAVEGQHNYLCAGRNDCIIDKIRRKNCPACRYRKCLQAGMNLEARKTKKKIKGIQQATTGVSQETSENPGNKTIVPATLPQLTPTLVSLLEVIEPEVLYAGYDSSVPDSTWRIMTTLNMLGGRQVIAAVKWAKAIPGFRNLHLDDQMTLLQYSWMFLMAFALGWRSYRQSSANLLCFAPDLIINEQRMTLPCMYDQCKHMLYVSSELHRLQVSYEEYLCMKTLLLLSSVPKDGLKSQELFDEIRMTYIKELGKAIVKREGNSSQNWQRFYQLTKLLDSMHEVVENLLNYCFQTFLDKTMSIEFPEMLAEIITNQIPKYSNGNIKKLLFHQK
Summary of the method: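 Agonist-mode qHTS: GRE-driven beta-lactamase in HeLa cells exposed 18 h to titrated compounds (up to 92 uM), then CCF4 ratio read after 2 h at RT; Hill-fitted EC50, efficacy relative to 0.1 uM dexamethasone.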

[4] = qHTS assay for small molecule antagonists of peroxisome proliferator-activated receptor delta signaling (AID 588535); details: HEK293T PPARd-UAS-bla, beta-lactamase FRET ratio, 18 h; 460 nm channel;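 further: cells co-treated with a PPAR-delta agonist as stimulator during compound exposure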
Summary of the method: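 HEK293T PPAR-delta-UAS-bla cells, 4000/well, 2% charcoal/dextran FBS; 5 h 37 C; cpd titration; 18 h 37 C; CCF4 2 h RT; FI 460/530 nm; Hill fit → IC50, efficacy.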

[5] = molecular target: Peroxisome proliferator-activated receptor gamma (Homo sapiens) (UniProt P37231); test: qHTS assay for small molecule agonists of peroxisome proliferator-activated receptor gamma signaling (AID 588536; active means well fitted curve in the direction sought with a large enough effect in the signal ratio, with a control signal flat, not every such curve was filed as active; the % refers to the signal ratio;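 further: 0% = DMSO basal wells and 100% = rosiglitazone at 2 µM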)
Peroxisome proliferator-activated receptor gamma (Homo sapiens), sequence (P37231 whole entry, looked up): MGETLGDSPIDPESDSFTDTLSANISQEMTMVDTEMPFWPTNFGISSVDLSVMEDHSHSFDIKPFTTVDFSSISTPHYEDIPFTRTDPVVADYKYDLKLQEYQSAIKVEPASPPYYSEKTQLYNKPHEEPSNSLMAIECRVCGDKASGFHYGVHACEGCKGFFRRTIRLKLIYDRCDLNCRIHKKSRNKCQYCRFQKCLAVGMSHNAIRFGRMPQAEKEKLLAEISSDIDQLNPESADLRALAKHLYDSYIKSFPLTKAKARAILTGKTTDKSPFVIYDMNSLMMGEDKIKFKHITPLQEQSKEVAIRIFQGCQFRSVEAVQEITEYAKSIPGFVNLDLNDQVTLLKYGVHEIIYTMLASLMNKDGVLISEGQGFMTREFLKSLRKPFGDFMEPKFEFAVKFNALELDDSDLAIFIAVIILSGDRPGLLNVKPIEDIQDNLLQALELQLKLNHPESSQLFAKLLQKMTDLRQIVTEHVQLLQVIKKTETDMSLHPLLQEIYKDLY
Summary of the method: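 HEK293 UAS-bla reporter line, 1% charcoal/dextran FBS; titration, 16 h, 37 C; CCF4 loading 2 h RT; fluorescence 460/530 nm. Normalized to rosiglitazone 2 uM = 100%, DMSO = 0%.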

[6] = molecular target: Vitamin D3 receptor (Homo sapiens) (UniProt P11473); test: qHTS assay for small molecule antagonists of vitamin D receptor signaling (AID 588541; calls by dose curve;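 further: receptor activated by calcitriol during compound treatment; series mostly up to about 77 µM; on the % scale 0 is the no-effect control and ±100 the full control effect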)
Vitamin D3 receptor (Homo sapiens), sequence (P11473 whole entry, looked up): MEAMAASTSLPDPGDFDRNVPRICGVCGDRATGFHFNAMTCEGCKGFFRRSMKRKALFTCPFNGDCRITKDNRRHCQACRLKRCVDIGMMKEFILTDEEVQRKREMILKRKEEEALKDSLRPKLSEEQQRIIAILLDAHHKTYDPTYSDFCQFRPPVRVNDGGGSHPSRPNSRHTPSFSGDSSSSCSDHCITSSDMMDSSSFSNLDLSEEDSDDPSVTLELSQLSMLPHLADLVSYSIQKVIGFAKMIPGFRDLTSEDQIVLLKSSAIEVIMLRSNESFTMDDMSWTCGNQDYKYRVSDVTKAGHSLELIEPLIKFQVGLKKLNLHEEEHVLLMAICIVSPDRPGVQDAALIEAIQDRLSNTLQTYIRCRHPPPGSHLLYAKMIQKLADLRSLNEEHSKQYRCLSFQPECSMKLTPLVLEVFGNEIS
Summary of the method: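 Antagonist-mode beta-lactamase reporter assay: HEK293T VDR-UAS-bla cells were exposed to titrated compound alongside 1-alpha,25-dihydroxyvitamin D3 at 3 nM final for 16 h. Values were normalized to the 50 nM agonist control and DMSO basal, with IC50 and efficacy from Hill equation fits.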

[7] = qHTS assay for small molecule agonists of retinoid X receptor alpha signaling (AID 588544; calls by dose curve;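 on activation: 0% = DMSO basal wells and 100% = reference agonist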); details: HEK293T RXRa-UAS-bla, beta-lactamase reporter, 18 h; 530 nm emission
[8] = molecular target: Retinoic acid receptor RXR-alpha (Homo sapiens) (UniProt P19793); test: as above
Retinoic acid receptor RXR-alpha (Homo sapiens), sequence (P19793 whole entry, looked up): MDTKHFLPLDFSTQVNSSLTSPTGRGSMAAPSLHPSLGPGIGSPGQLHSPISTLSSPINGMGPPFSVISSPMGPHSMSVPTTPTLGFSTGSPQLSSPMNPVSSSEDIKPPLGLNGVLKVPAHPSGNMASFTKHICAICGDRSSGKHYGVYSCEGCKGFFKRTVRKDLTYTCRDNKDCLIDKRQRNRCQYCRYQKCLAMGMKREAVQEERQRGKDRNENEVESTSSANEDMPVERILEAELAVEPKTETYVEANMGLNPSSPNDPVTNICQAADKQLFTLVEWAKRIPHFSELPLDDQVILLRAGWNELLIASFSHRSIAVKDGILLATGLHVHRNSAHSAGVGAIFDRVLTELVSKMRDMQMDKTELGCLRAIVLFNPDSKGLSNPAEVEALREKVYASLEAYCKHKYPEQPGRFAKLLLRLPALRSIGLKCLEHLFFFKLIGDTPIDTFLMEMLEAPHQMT

[9] = molecular target: Thyroid hormone receptor beta (Homo sapiens) (UniProt P10828); test: qHTS assay for small molecule agonists of thyroid hormone receptor beta signaling (AID 588545; calls by dose curve;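 further: 0% = DMSO only and 100% = 10 nM T3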)
Thyroid hormone receptor beta (Homo sapiens), sequence (P10828 whole entry, looked up): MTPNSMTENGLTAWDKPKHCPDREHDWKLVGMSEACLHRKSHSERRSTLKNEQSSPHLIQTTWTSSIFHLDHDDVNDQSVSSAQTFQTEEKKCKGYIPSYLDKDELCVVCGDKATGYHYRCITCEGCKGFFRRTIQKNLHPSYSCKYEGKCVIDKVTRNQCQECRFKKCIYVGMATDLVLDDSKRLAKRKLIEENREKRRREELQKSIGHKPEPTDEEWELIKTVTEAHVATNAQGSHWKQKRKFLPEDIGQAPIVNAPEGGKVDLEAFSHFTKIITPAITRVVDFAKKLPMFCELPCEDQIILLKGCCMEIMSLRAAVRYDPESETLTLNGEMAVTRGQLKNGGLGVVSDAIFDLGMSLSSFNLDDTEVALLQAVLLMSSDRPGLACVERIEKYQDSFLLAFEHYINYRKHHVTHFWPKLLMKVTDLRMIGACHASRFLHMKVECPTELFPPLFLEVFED
Summary of the method: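 TR-UAS-bla GripTite HEK 293 cells (2500/well, medium with 2% charcoal/dextran FBS) were treated in agonist mode for 18 h at 37 C, titrated. Beta-lactamase was read by CCF4 ratio after 2 h; normalized to 10 nM T3 (100%) and DMSO, Hill-fitted for EC50 and efficacy.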

[10] = qHTS assay for small molecule antagonists of retinoid X receptor alpha signaling (AID 588546; active means well fitted inhibition curve with a large enough effect in the signal ratio, with a control signal flat, not every such curve was filed as active; the % refers to the signal ratio;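 further: cells stimulated with 9-cis-retinoic acid as agonist; on the % scale 0 is the no-effect control and ±100 the full control effect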); details: HEK293T RXRa-UAS-bla, beta-lactamase ratio, antagonist mode; measured here: W530 green channel, cytotoxicity proxy
Summary of the method: (§1)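 Beta-lactamase reporter inhibition, read as CCF4 fluorescence ratio (ex 405, em 460/530 nm) after 2 h at RT. HEK293T UAS-bla cells, 2500/well, were stimulated with 9-cis-RA at 500 or 100 nM final alongside test compound for 18 h at 37 C.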

[11] = molecular target: Retinoic acid receptor RXR-alpha (Homo sapiens) (UniProt P19793); test: as above; details: HEK293T RXRa-UAS-bla, beta-lactamase ratio, antagonist mode
Summary of the method: as §1

[12] = molecular target: Thyroid hormone receptor beta (Homo sapiens) (UniProt P10828); test: qHTS assay for small molecule antagonists of thyroid hormone receptor beta signaling (AID 588547; active means well fitted inhibition curve with a large enough effect in the signal ratio, with a control signal flat, not every such curve was filed as active; the % refers to the signal ratio;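 further: cells stimulated with 0.4 nM T3 agonist during compound exposure; series mostly up to about 77 µM; on the % scale 0 is the no-effect control and ±100 the full control effect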); details: TR-UAS-bla HEK293, beta-lactamase ratio, antagonist mode, 18 h
Summary of the method: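 Inhibition of T3-driven (0.4nM final) beta-lactamase reporter activity was measured over 0.59 nM to 92 uM compound after 18 h at 37 C. The cells were GripTite HEK293 TR-UAS-bla in charcoal/dextran-stripped serum, with CCF4 ratio read-out and IC50 from Hill fits.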

[13] = qHTS assay for small molecule activators of the nuclear factor-kappa B (NF-kB) signaling pathway (AID 651749; active means well fitted activation curve with a large enough effect in the signal ratio; the % refers to the signal ratio; further: series mostly up to about 77 µM; % of control where 0% means no effect); details: NF-kB-bla ME-180 cells, beta-lactamase FRET ratio, 16 h; activation: stronger effect = higher value
Summary of the method: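 Readout: beta-lactamase reporter driven by an NF-kB response element, detected fluorescently as loss of FRET. Cells were the ME-180 line, treated 16 hr at 37C with pin-transferred compound.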

[14] = qHTS assay for environmental chemicals that activate the Aryl hydrocarbon Receptor (AhR) signaling pathway (AID 651777); details: 1A2-DRE human hepatoma cells, luciferase, 24 h; activation: stronger effect = higher value; further: nearly all actives have a fitted effect of over 15% in size; further: potency means the concentration at half of the fitted maximal effect; on activation: % of control where 0% means no effect
Summary of the method: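 Human hepatoma 1A2-DRE cells stably carrying a DRE/CYP1A2 promoter–luciferase reporter, 1,200 cells/well, exposed to compound 24 hr at 37 C. Luciferase read by One-Glo luminescence after 30 min at room temperature; increased signal marks AhR activation.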

[15] = molecular target: Peroxisome proliferator-activated receptor alpha (Homo sapiens) (UniProt Q07869); test: qHTS assay for small molecule agonists of the peroxisome proliferator-activated receptor alpha (PPARalpha) signaling pathway (AID 651778); details: PathHunter PPARalpha complementation, chemiluminescence, 6 h; max response: stronger effect = higher value; further: % of control where 0% means no effect
Peroxisome proliferator-activated receptor alpha (Homo sapiens), sequence (Q07869 whole entry, looked up): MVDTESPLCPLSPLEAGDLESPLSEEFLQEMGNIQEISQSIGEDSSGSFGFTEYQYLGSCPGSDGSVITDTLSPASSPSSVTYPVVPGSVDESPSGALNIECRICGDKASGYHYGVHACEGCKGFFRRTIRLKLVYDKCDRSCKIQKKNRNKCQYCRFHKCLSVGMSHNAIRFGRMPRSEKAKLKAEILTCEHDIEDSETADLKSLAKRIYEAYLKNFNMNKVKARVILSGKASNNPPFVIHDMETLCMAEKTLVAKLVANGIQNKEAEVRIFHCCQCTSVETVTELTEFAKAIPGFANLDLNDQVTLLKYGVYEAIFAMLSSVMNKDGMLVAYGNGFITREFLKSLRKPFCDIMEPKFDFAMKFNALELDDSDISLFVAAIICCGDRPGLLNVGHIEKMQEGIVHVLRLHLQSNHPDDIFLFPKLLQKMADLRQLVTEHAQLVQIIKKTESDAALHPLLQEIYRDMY
Summary of the method: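 Chemiluminescence from complemented enzyme reported PPARalpha activation in cells after 6 hr of compound treatment at 37 C. The detection reagent was incubated for 60 min at room temperature, and compounds were scored as agonists.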

[16] = qHTS assay for small molecule agonists of the antioxidant response element (ARE) signaling pathway measured by Nrf2-dependant transcriptional activity - cell viability counter screen (AID 720653; active means well fitted curve in the direction sought with a large enough effect in the repeat runs; an effect the other way counts as inactive or inconclusive; further: on the % scale 0 is the no-effect control and ±100 the full control effect); details: ARE-bla HepG2 viability, CellTiter-Glo ATP luminescence, 16 h; max response: stronger effect = lower value
Summary of the method: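 Cytotoxicity counter screen: intracellular ATP quantified by CellTiter-Glo luminescence in the same ARE-bla HepG2 plates, after 16 h compound exposure and a 2 h beta-lactamase substrate step.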

[17] = qHTS assay for cell viability of HEK293 cells (AID 743288); details: ATP luminescence (CellTiter-Glo), 18 h; max response: stronger effect = lower value; further: on the % scale 0 is the no-effect control and ±100 the full control effect; nearly all actives have a fitted effect of over 50% in size
Summary of the method: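 The Tox21 protocol used parental HEK293 cells treated for 18 h at 37 C with compounds delivered by pintool; ATP-coupled luminescence after 30 min at room temperature gave viability.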

[18] = molecular target: Nuclear receptor subfamily 1 group I member 2 (Rattus norvegicus) (UniProt Q9R1A7); test: qHTS assay for small molecule activators of the rat pregnane X receptor (rPXR) signaling pathway (AID 651751; call rule not given here; further: 0% is about no effect); details: rPXR reporter cells, luciferase (One-Glo), 24 h
Nuclear receptor subfamily 1 group I member 2 (Rattus norvegicus), sequence (Q9R1A7 whole entry, looked up): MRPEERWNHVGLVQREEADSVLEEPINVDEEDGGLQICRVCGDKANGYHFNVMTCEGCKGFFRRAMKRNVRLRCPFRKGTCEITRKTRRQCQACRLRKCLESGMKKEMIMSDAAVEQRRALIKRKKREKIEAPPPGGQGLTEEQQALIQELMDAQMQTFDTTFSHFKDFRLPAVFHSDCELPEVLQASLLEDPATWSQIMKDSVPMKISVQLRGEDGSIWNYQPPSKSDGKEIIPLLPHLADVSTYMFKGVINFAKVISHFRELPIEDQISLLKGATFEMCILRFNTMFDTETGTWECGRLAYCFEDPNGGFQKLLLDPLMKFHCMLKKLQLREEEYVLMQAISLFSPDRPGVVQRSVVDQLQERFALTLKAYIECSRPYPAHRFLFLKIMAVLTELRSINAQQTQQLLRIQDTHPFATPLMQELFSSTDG

[19] = qHTS assay for small molecule activators of the human pregnane X receptor (PXR) signaling pathway (AID 720659; call rule not given here; further: 0% is about no effect)
[20] = qHTS assay for cell viability of the p53RE-bla HCT-116 cell line (AID 743292); further: on the % scale 0 is the no-effect control and ±100 the full control effect; nearly all actives have a fitted effect of over 55% in size
Summary of the method: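 CellSensor p53RE-bla HCT-116 cells (4,000/well) pre-incubated 5 h at 37 C, then exposed to compounds in DMSO for 16 h at 37 C. Viability read as ATP content by CellTiter-Glo luminescence after 30 min at room temperature.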

CCCCCCCCCC(C)=O
-16.2%: max response [7]
inactive: Potency [1] | Potency [2] | activation [3] -12.1% | outcome [5] | Potency [6] | Potency [8] | Potency [9] | max response [11] -4.81% | activity change % (negative = inhibition) [12] -10.7% | activation [13] 0.316% | activation [14] 0.0383% | max response [15] 0.198% | max response [16] -10.8% | max response [17] -5.17% | max response [18] -2.12% | outcome [19]
-6.07%: max response [10]
26.8%: max response [4]

O=C1CCCC/C=C/CCCCCCCCCO1
inactive: Potency [1] | Potency [2] | activation [3] -15.4% | outcome [5] | Potency [6] | Potency [8] | Potency [9] | activity change % (negative = inhibition) [12] -13.1% | activation [13] -0.561% | activation [14] -0.496% | max response [15] 11.1% | max response [16] 0.0367% | max response [17] 4.39% | Potency [20] | max response [18] -0.578% | outcome [19]
-14.2%: max response [7]
-0.124%: max response [4]
-16.9%: max response [10]

Cn1c(=O)[nH]c(=O)n(C2CCC(O)CC2)c1=O (stereo not drawn)
inactive: Potency [1] | Potency [2] | activation [3] -2.18% | Potency [8] | Potency [9] | max response [11] -0.444% | activity change % (negative = inhibition) [12] 3.03% | activation [13] -0.274% | activation [14] 1.88% | max response [15] -2.74% | max response [16] 7.46% | max response [17] -0.781% | Potency [20] | max response [18] -2.03% | outcome [19]
54.4%: max response [4]
-1.59%: max response [10]
-1.18%: max response [7]

CCCCOC(=O)c1ccccc1
0.0882%: max response [4]
inactive: Potency [1] | Potency [2] | activation [3] -8.22% | Potency [6] | Potency [8] | max response [11] 3.76% | activation [13] 0.836% | max response [15] -1.04% | max response [17] -6.32% | Potency [20] | max response [18] -2.16% | outcome [19]
-1.79%: max response [10]
-7.9%: max response [7]

C[Si](Cl)(Cl)c1ccccc1
-17.5%: max response [7]
44.2%: max response [4]
-2.11%: max response [10]
inactive: Potency [1] | Potency [2] | activation [3] 17.8% | outcome [5] | Potency [6] | Potency [8] | Potency [9] | max response [11] -4.88% | activation [13] 0.494% | activation [14] 0.0847% | max response [15] -2.64% | max response [16] -14.9% | max response [17] -2.42% | Potency [20] | max response [18] -3.28% | outcome [19]

Cc1ccc(N=Nc2c(O)ccc3ccccc23)c(C)c1
inactive: Potency [1] | Potency [2] | activation [3] -16.9% | outcome [5] | Potency [6] | Potency [9] | max response [11] -32% | activity change % (negative = inhibition) [12] 9.11% | activation [13] 6% | max response [15] 0.784% | max response [16] -17.4% | max response [17] -21.3% | Potency [20] | max response [18] 13.1%
9.29%: max response [4]
-15.2%: max response [10]
active: Potency [14] 31.6 µM

CCCCCCCOC(=O)c1ccccc1C(=O)OCCCCCCC
-8.81%: max response [10]
-2.68%: max response [7]
-7.26%: max response [4]
inactive: Potency [1] | Potency [2] | activation [3] -3.48% | outcome [5] | Potency [6] | Potency [8] | Potency [9] | max response [11] 5.05% | activation [13] -1.95% | activation [14] -0.336% | max response [15] 0.0123% | max response [16] 6.19% | max response [17] -8.86% | Potency [20] | max response [18] -1.98% | outcome [19]

CC1(C)CC(NCCCCCCNC2CC(C)(C)NC(C)(C)C2)CC(C)(C)N1
-2.83%: max response [7]
-10.1%: max response [10]
inactive: Potency [1] | Potency [2] | activation [3] -7.91% | outcome [5] | Potency [8] | Potency [9] | max response [11] 2.64% | activity change % (negative = inhibition) [12] -26.6% | activation [13] -3.22% | activation [14] 0.472% | max response [15] -0.876% | max response [16] -7.27% | max response [17] -6.6% | Potency [20] | max response [18] 1.41% | outcome [19]

CC(Cl)(Cl)C(=O)OCCOc1cc(Cl)c(Cl)cc1Cl
-5.22%: max response [4]
-6.02%: max response [7]
inactive: Potency [1] | Potency [2] | activation [3] -10.3% | outcome [5] | Potency [6] | Potency [8] | Potency [9] | activation [13] -1.51% | activation [14] 1.95% | max response [15] 6.22% | max response [16] 2.91% | max response [17] -9.39% | Potency [20] | max response [18] -0.3%
-16.7%: max response [10]

CC(C)Cc1c(C(=O)O)c(C(F)F)nc(C(F)(F)F)c1C1=NCCS1
inactive: Potency [1] | Potency [2] | outcome [5] | Potency [6] | Potency [8] | Potency [9] | max response [11] 6.24% | activity change % (negative = inhibition) [12] -21.3% | activation [13] 1.24% | activation [14] -4.01% | max response [15] -0.845% | max response [16] 3.82% | max response [17] -5.4% | Potency [20] | max response [18] -2.45%
45.9%: max response [4]
-0.767%: max response [10]
-17.4%: max response [7]

CCCCCCCCCCCCCCCCCC(N)=O
inactive: Potency [1] | Potency [2] | activation [3] -6.09% | Potency [9] | activity change % (negative = inhibition) [12] -14.9% | activation [13] -1.76% | activation [14] -1.31% | max response [15] -0.969% | max response [16] 5.14% | max response [17] -6.14% | Potency [20] | max response [18] 4.74% | outcome [19]
51.4%: max response [4]
